Measured values reported in PubChem BioAssay AID1645858 (Buhrlage Lab, Dana-Farber Cancer Institute and Novartis …, 2021).
Among all 47,000 compounds or so, about 330 (0.7%) were called active. No stated cut-off is given here; in the data, active means inhibition above about 30%; inactive means the rest. For the sample, actives were picked, then their nearest neighbours and some compounds at random.

Biological target: OTU domain-containing protein 3 (Homo sapiens) (UniProt Q5T2D3)
Test: blocks human OTUD3 ubiquitin-rhodamine cleavage (AID 1645858)
Details: purified OTUD3, Ub-rhodamine fluorescence, 2 h; at 25 µM; stronger effect = higher value

OTU domain-containing protein 3 (Homo sapiens), sequence (Q5T2D3 whole entry, looked up, the tested form may be a part): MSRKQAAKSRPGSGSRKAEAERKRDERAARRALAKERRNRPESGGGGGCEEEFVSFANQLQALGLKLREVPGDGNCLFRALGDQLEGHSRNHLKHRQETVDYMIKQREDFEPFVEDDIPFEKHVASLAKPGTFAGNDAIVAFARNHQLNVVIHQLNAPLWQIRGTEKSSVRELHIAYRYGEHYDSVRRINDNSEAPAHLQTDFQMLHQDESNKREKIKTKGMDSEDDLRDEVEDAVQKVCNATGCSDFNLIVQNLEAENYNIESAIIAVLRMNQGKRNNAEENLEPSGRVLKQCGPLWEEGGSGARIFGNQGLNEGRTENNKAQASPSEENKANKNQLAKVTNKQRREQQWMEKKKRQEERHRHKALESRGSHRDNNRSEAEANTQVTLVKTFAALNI

inhibition, inactive:
CCOC(=O)N1CCN(c2nc3c(c(=O)[nH]c(=O)n3C)n2CCSc2ncccn2)CC1 13.2%
CCN(C(=O)c1cncc(Br)c1)c1nc2ccccc2s1 -0.0268%
O=c1c(NCCCc2ccccc2)nccn1-c1ccc2c(c1)OCCO2 -4.73%
Cc1occc1C(=O)Nc1cc(-c2ccc(F)cc2)nn1C -0.358%
Cc1ccccc1C(=O)N1CCC2(CC1)c1ncc(-c3cccnc3)n1CCN2C -6.54%
CC(C)C(NS(=O)(=O)c1ccccc1)C(=O)OCC(=O)Nc1cc([N+](=O)[O-])ccc1F (stereo not given) 6.16%
CC(Sc1ncnc2ccccc12)C(=O)NCc1ccc2c(c1)OCO2 (stereo not given) 12.8%
COc1ccccc1C(=O)Nc1ccc(N(c2ccccc2)C(C)C)cc1 2.72%
O=C(NCc1ccc(F)cc1)C1CCc2nc(N3CCCCC3)ncc2C1 (stereo not given) 1.53%
Cc1cccc(-c2c3c(=O)n(C)c(=O)n(C)c3cn2Cc2ccc(F)cc2)c1 -12.7%
O=C(NCCc1ccccc1)c1ccc2c(=O)nc3c(-c4ccccc4F)n[nH]n3c2c1 -7.12%
O=C1CCCN1Cc1ncn2c1CN(Cc1cccnc1)CCC2 -1.01%
Cc1ccc(NS(=O)(=O)c2ccc3c(c2)NC(=O)CC(=O)N3)cc1F -1.08%
COc1ccc(CC2c3cc(OC)c(OC)cc3CCN2C(=O)c2ccc(C)c(Cl)c2)cc1OC (stereo not given) 1.03%
Cc1ccccc1CNC(=O)c1cn(C)nc1S(=O)(=O)N1CCC(C)CC1 1.12%
CCN1C(=O)COc2cc(-c3noc(C(=O)N4CCN(c5ccccc5)CC4)n3)ccc21 5.26%
Cc1cc(C)c2nc3c(cc2c1)CN(Cc1ccco1)C(=O)O3 19.2%
COC(=O)c1ccc(NC(=O)CSc2nnc(C(C)Oc3ccccc3)n2C)cc1 (stereo not given) -2.47%
CS(=O)(=O)c1ccc(C(=O)Nc2ccccc2-c2ccccc2)cc1 11.2%
CC(C)c1ncc(CN2CCC3(CC2)CN(S(C)(=O)=O)Cc2ccccc2O3)cn1 -4.5%
CC(=O)N[C@@H]1C[C@H](c2cccc(F)c2)O[C@@H]2CCC[C@@H]12 -4.95%
COc1ccc(-c2ccc(CCC(=O)NCc3ccccc3)o2)cc1 0.714%
CCN1CCC(n2c(C(F)(F)F)nc3c(OC)cccc32)CC1 5.17%
Cn1cc(C2CCCN2C(=O)c2ccc(-n3cccn3)nc2)cn1 (stereo not given) -5.62%
CC(=O)N1CCSc2ccc(S(=O)(=O)N(C)C(C)CCc3ccco3)cc21 (stereo not given) -8.61%
CCOC(=O)c1cc(C(=O)Nc2cccc(C(F)(F)F)c2)n2ccc(C)cc12 -0.911%
CCNC(=O)CCc1nc2c(C)nn(-c3ccccc3)c2n(CC)c1=O 9.41%
O=C1CC(C(=O)N2CCC(c3ccc(Nc4ncccn4)cn3)CC2)c2ccccc2N1 (stereo not given) -7.6%
Cc1noc(-c2cccn(Cc3cc(F)ccc3F)c2=O)n1 5.03%
COc1cccc(-n2c(=O)c(C(=O)NC(C)c3ccccc3)c(O)c3cccnc32)c1 (stereo not given) 1.53%
Cc1cccc(Nc2cccc(C3CCCN3C(=O)c3cccnc3)n2)n1 (stereo not given) -0.95%
CSc1nc2c(c(Nc3ccc(C(C)=O)cc3)n1)CCC2 -0.0554%
O=C(CNC(=O)C1COc2ccccc2O1)Nc1ccccc1Br (stereo not given) -5.2%
CN1CCN(c2ccc3nnc(CCC(=O)NC4CCN(Cc5ccccc5)CC4)n3n2)CC1 5.05%
CCCCC1CCC(C(=O)N2CCC(C3(C)NC(=O)NC3=O)CC2)CC1 (stereo not given) 5.45%
CC1(c2ncc(Cc3cccc(F)c3)o2)CCCN(C(=O)CN2CCCC2)C1 (stereo not given) -4.47%
NC(=O)c1ccc(NC(=O)Cc2cc(-c3ccc(Cl)cc3)on2)cc1 -10.7%
Cc1cc(CN2CC[C@H]3[C@H]2CCN3S(C)(=O)=O)oc1C -12%
COCCN(C(=O)CCC(=O)Nc1ccccn1)C(C(=O)NCC1CCCO1)c1ccc(C)cc1 (stereo not given) 12.3%
CCC(=O)N(C)CCc1noc(-c2[nH]c3ccc(C)cc3c2C)n1 -11.5%
CN(C(=O)COc1ccc(C(N)=O)cc1)C1CCCCC1 -6.97%
Cc1cc(C)n(CCCNS(=O)(=O)c2ccc(C(C)(C)C)cc2)n1 -3.74%
Cc1cccc(-c2nnc(-c3cccc(S(=O)(=O)N4CCCC4)c3)o2)c1 10.7%
CCc1nnc(-c2ccc(=O)n(CC(=O)N3CCN(C(C)C)CC3)c2)o1 -5.08%
CCc1ccc(S(=O)(=O)N2CCC3(CC2)COCCN(Cc2cccnc2)C3)cc1 -4.96%
CCC(C)C1NC(=O)C(Cc2ccc(O)cc2)NC(=O)C(CCC(N)=O)NC(=O)C2CCCN2C(=O)C(C(C)C)NC(=O)C(CCC(=O)O)NC(=O)C(C(C)O)NC(=O)C(NC(=O)C(CCCN)NC(=O)C(CCC(=O)O)NC(=O)CCCCCCCCCCCCCC(C)C)Cc2ccc(cc2)OC1=O (stereo not given) 5.05%
O=C(c1ccc(N2CCCC2)nn1)N1CCN(c2ccccn2)CC1 0.782%
CC(=O)N1CCc2c([nH]c3ccccc23)C1 -0.00325%
COc1ccc(-c2cc(=O)oc3c(C)c(OCc4ccccc4F)ccc23)cc1 1.77%
O=C(c1cc2ccc(F)cc2[nH]1)N1CCOCC(Cc2ccncn2)C1 (stereo not given) -7.16%
CCCCCCSc1ncnc2c1sc1nc(-c3ccccc3)c3c(c12)CC(C)(C)OC3 -6.83%
CC(C)N1C(=O)Cc2ccccc2C1C(=O)NCc1ccccc1F (stereo not given) 2.54%
Cc1nc(NC(=O)c2ccc(F)cc2Cl)sc1-c1ccccc1 -3.32%
C=C1CCC2[C@](C)(CCC[C@]2(C)C(=O)OC)[C@H]1CCc1ccoc1CNCC(=O)O (stereo not given in full) -1.63%
Cc1cc(N2C(=O)c3oc4ccccc4c(=O)c3C2c2ccc(F)cc2)no1 (stereo not given) -4.24%
O=S(=O)(c1cccc2cccnc12)N1CCN(C2CCCCC2)CC1 -6.63%
CNc1nc(N2CCCCCC2)nc(-n2cnc(SC)n2)n1 -0.432%
COc1cccc(NC(=O)C2Cc3ccccc3N2C(=O)c2ccccc2)c1 (stereo not given) 12%
COc1ccccc1N(CC(=O)N1c2ccccc2CC1C)S(=O)(=O)c1ccc(F)cc1 (stereo not given) 14%
O=C(COC(=O)C1CCN(S(=O)(=O)c2c(Cl)cccc2Cl)CC1)Nc1ccc2c(c1)CCC2 0.0518%
COc1ccc(-c2[nH]c3ccccc3c2SCCNC(=O)c2ccc(S(=O)(=O)N3CCOCC3)cc2)cc1 11.6%
CC(C)=CCC/C(C)=C\Cc1c(O)cc(C)c(C=O)c1O -3.19%
COc1cc(C2c3[nH]c4ccccc4c3C[C@@H]3C(=O)N(CCC4=CCCCC4)CC(=O)N23)cc(OC)c1OC (stereo not given in full) -46.8%
CC(C)CNC(=O)C1CCN(c2cncnc2N2CCOCC2)CC1 0.599%
CCC(Oc1ccccc1)C(=O)NCc1ccc2c(c1)OCO2 (stereo not given) 9.11%
Cc1ccccc1S(=O)(=O)NCc1nc2cccnc2n1C1CC1 -1.25%
O=C(CCc1nnc2ccc(N3CCCC3)nn12)NCc1ccc(F)cc1 12%
O=C(Nc1ccccc1Cl)N1C[C@H]2C[C@H]3[C@](C1)(CN(Cc1cccnc1)S3(=O)=O)O2 2.31%
O[C@H]1[C@H](O)[C@H](Oc2cccc(F)c2)CC[C@H]1NCc1ccncc1 15.2%
COc1ccccc1N1CCN(C(=O)CSCc2ccccc2C)CC1 -10.5%
Cc1noc(C)c1C1CCCN1S(=O)(=O)c1cccc(Cl)c1 (stereo not given) 0.263%
CSc1nccc(-c2ccc(F)cc2)c1C#N 11%
O=C1NC2(CCN(C(=O)NCc3ccccc3)CC2)Nc2c(Cl)cccc21 -5.72%
CCC(C)C1C(=O)/C(=C(\O)C2C3C(C)CC(C)CC3C=CC2C2(C)OC2C)C(=O)N1C (stereo not given) 18.9%
Clc1ccc2[nH]c3c(ccc4c5cc(Cl)ccc5[nH]c43)c2c1 3.62%
O=C(c1ccncc1)N1CC[C@@H]2CN(Cc3cccc(Cl)c3)S(=O)(=O)[C@@H]2CC1 2.12%
Cc1c(Cl)ccc2sc(N(Cc3ccncc3)C(=O)c3ccco3)nc12 -4.28%
COc1ccc(NC(=O)c2cn(C)nc2S(=O)(=O)N2CCCCCC2)cc1 11%
O=C(CSc1nnc(-c2ccncc2)n1Cc1ccccc1)Nc1cccc(Cl)c1 -10.3%
O=C(NC(C(=O)N1CCCc2ccccc21)c1ccccc1)c1cnccn1 (stereo not given) 14.1%
Cc1ccc(C(=O)N2C[C@H]3NC(=O)c4ccccc4C(=O)[C@@]3(C)C2)cc1 -0.0157%

inhibition, active:
COc1cc(OC)cc(-c2nnc(NC(=O)c3ccc([N+](=O)[O-])o3)o2)c1 40.4%
Oc1cccc2nc3c(O)cccc3nc12 60.7%
Cc1nnc(OCC(=O)Nc2ccc(OC(F)(F)F)cc2)c2ccccc12 35.8%
O=C(COc1cccc2ccc(N3CCC(Cc4ccccc4)CC3)nc12)NCc1ccc(F)cc1 36.2%
